Only some compounds are listed: those with a hit (about 4.2% of all), similar ones and a draw of the others.
CCHF vOTU inh: blocks the CCHF virus ovarian tumor domain protease. CCHFV vOTU protease, Pep-AMC fluorescence. inhibition, % at 11.5 µM. actives 0.55% (n = 370,000). AID 651958; also: 0% = vehicle wells with enzyme and 100% = no enzyme wells
GDH-TPI counter: inhibits GDH-TPI coupling enzymes, artifact for Mtb FBA screen; actives 1.2% (n = 360,000); inhibition, % at 4.8 µM; GDH-TPI coupled enzyme counterscreen, NADH absorbance; AID 588335;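 also: 0% = DMSO wells and 100% = wells lacking the enzyme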
RecA splice inh: blocks M. tuberculosis RecA intein splicing; P9WHJ3; cell-free RecA intein splicing, fluorescence; inhibition, % (no concentration beside the values); actives 0.75% (n = 290,000); in the data active = inhibition above about 30%;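 also: 0% = vehicle wells and 100% = reference inhibitor control wells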
Target sequence (P9WHJ3 whole entry, looked up, canonical isoform): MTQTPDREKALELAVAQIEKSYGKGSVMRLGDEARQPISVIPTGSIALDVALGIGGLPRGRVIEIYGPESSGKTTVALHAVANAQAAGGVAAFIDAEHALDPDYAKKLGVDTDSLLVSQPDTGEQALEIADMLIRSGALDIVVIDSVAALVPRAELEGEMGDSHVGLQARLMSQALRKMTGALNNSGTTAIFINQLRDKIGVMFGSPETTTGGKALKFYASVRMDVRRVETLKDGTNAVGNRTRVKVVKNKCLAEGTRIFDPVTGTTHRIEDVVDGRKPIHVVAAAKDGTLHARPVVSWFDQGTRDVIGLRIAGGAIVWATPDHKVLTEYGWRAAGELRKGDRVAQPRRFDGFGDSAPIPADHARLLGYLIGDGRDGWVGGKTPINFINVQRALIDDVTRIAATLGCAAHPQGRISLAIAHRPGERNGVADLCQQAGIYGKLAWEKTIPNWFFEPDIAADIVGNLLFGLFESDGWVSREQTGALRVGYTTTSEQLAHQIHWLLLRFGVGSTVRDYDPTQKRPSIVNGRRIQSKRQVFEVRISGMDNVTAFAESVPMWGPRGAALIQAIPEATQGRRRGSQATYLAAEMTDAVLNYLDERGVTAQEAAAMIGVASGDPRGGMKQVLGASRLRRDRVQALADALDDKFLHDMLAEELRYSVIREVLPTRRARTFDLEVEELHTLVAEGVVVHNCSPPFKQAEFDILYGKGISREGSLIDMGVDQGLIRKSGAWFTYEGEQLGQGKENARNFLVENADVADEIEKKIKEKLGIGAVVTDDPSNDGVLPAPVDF
Mtb FBA inh: inhibits M. tuberculosis FBA enzyme | inhibition, % at 1 µM | P9WQA3 | actives 2.3% (n = 360,000) | purified M. tuberculosis FBA, fluorescence read-out; in the data active = inhibition above about 27%;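 also: 0% = vehicle and 100% = reference inhibitor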
* hit, by the source's call; i = inactive; nt = no result given; + = active, no number; ! = a repeat was not active. Rule as the data show it, unless noted: active = inhibition above about 30%; inactive = the rest.

SMILES	CCHF vOTU inh	GDH-TPI counter	RecA splice inh	Mtb FBA inh
Cc1c(C)c2c(OCC(=O)N3CCC[C@H]3C(=O)O)cc3c(c2oc1=O)CCC(C)(C)O3	-288.2	13.2	2.0	+
CN(C)c1ccc(C=Nc2ccccc2C(N)=O)cc1	0.0	38.3*	nt	5.5
Cc1ccc(-n2c(Cl)c(Cl)nc(Cl)c2=O)cc1	nt	11.4	nt	3.1
Cc1ccc(NC(=O)c2cc(NC(=O)c3ccccc3C(=O)O)ccc2N2CCCCC2)cc1	2.0	-3.2	5.9	-5.3
C=CCN1C(=O)[C@@H](CC(=O)NCCCN2CCCC2=O)[C@]2(C(=O)OCC)CCCCC/C=C/12	-6.0	nt	nt	nt
CCN(CC)C(=O)COc1ccc(/C=N/NC(=O)c2cc(-c3ccccc3OC)nc3ccccc23)cc1OC	-4.6	42.4*	2.2	-0.7
CCN(CC)C(=O)CSc1nnc(COc2ccc(OC)cc2)n1N	14.9	1.3	-4.4	-1.2
CC1CCCN(CCCNC(=O)c2cc3c(s2)-c2ccccc2OC3)C1 (centres undefined)	-389.7	22.6	-24.7	nt
CCC(=O)N1N=C(c2cccs2)CC1c1ccc(OC)cc1 (centres undefined)	-4.9	6.5	2.5	7.4
CCN1CCN(Cc2c(O)c(Cl)cc3c(C)cc(=O)oc23)CC1	-311.1	7.8	-94.2	+
CSc1nc(SCC(=O)NCC2CCCO2)c2c3c(sc2n1)CN(C)CC3 (centres undefined)	-8.8	nt	8.9	nt
Cc1cc(C)cc(N(CC(=O)Nc2ccc(-c3nc4ccc(C)cc4s3)cc2)S(C)(=O)=O)c1	-32.1	17.7	-1.8	23.8
CCN(CC)S(=O)(=O)c1ccc(NC(=S)Nc2ccccc2)cc1	-9.6	15.8	1.1	1.9
CCCOC(=O)c1c(NC(=O)C2C3C=CC(C3)C2C(=O)O)sc2c1CCC(C)C2 (centres undefined)	12.8	-4.7	-0.1	11.1
Cc1c(CCC(=O)NCCCN2CCCC2=O)c(=O)oc2cc(O)ccc12	-289.0	18.6	-54.5	+
Cc1ccnc(NC(=O)CCC(=O)c2cccs2)c1	-1.4	2.1	1.2	-0.8
Cc1ccc(N2CCN(S(=O)(=O)c3c(C)nc4scc(C)n4c3=O)CC2)c(C)c1	4.1	30.8*	6.4	-4.9
CC(=O)NC(CC(=O)NCCN1C(=O)S/C(=C\c2ccccc2)C1=O)c1ccccc1 (centres undefined)	1.4	47.5*	nt	1.3
CCOc1ccc(CN(C)C(=O)CCl)cc1	-9.2	-4.0	55.1*	-4.4
O=C(/C=C/c1ccc(F)cc1)Nc1ccc(S(=O)(=O)Nc2ncccn2)cc1	-7.0	32.9*	-1.0	1.9
Cc1ccc(-n2nc(C)c3c2OC(N)=C(C#N)C3c2ccncc2)cc1 (centres undefined)	3.9	11.5	nt	3.1
Cc1cc(C)c2c3c(sc2n1)C(c1cccc(F)c1)C(C#N)=C(N)O3 (centres undefined)	-10.0	8.6	nt	64.3*
CN1CCCC1CCNc1ccc2c(=O)c3ccccc3oc2c1 (centres undefined)	-222.3	30.7*	i	+
CN(C)C(=O)c1cccc(-c2cnc3cccnn23)c1	-141.2	11.1	nt	132.0*
Cc1cc(C)c2c(n1)nn1c(NCCN3CCOCC3)cc(C)nc21	-244.4	10.1	-51.0	+
SMILES	CCHF vOTU inh	GDH-TPI counter	RecA splice inh	Mtb FBA inh
COc1ccc(N=c2oc3cc(O)ccc3cc2C(=O)NCC2CCCO2)c(OC)c1 (centres undefined)	-145.7	31.8*	-31.9	+
Cc1oc2c(cc(NS(=O)(=O)c3ccc(C(C)C)cc3)c3ccccc32)c1C(=O)O	27.4	-2.3	11.7	-0.6
COc1ccc([C@H]2N[C@]3(CCCN(Cc4ccc(F)cc4)C3=O)[C@H]3C(=O)N(C)C(=O)[C@@H]23)cc1	-6.0	2.4	nt	-0.9
CC(/C=N/NC(=O)c1sc(N)nc1C)=C\c1ccccc1	2.3	37.0*	-1.0	-4.4
COc1cc(CCc2ccccc2)c(C(=O)O)c(O)c1CC=C(C)C	29.2	-14.7	nt	6.2
Cc1ccccc1P(=O)(c1ccccc1)c1ccccc1C	-5.6	-2.2	nt	0.4
O=C(CC[C@H]1O[C@@H](n2ccc(=O)[nH]c2=O)[C@H](O)[C@@H]1O)N[C@H](Cc1ccccc1)C(=O)NCCCc1ccccc1	-3.9	nt	nt	5.5
Nc1ccc2[nH]ncc2c1	7.8	2.4	61.4*	25.9
O=C1NC2(C=Cc3c(ccc4ccccc34)O2)Oc2ccccc21 (centres undefined)	nt	7.7	-4.0	152.0*
S=C1CCC(c2ccc(Br)cc2)=NN1c1ccccc1	-0.4	33.2*	1.0	-1.1
Clc1cc2c(cc1/C=N/Nc1nc(N3CCOCC3)nc(N3CCOCC3)n1)OCO2	7.6	8.5	0.8	-9.0
O=C1C2C3C=CC(C3)C2C(=O)N1CNc1ccc(O)cc1 (centres undefined)	nt	nt	61.9*	nt
COn1c(-c2ccccc2)nc2c1CCc1nonc1-2	nt	4.1	-0.2	5.5
CNC(=O)N(O)C1N(/N=C/c2ccccc2O)C(=S)SC1(C)C (centres undefined)	11.8	36.1*	-8.7	0.0
Cc1ccc(Nc2cc(C)c3ccc(O)cc3n2)cc1C	7.2	3.9	0.7	13.3
Cc1cccc(Oc2nc(-c3ccccc3)cc(C)c2S(C)(=O)=O)c1C	5.9	-9.5	13.8	13.3
C=CCN1[C@@H](C)COc2cccc(N3CCCC3)c2S1(=O)=O	2.3	nt	nt	nt
Oc1ccc(C=Nc2ccccc2-c2nc3ccccc3[nH]2)cc1	-292.1	19.9	-6.8	+
COc1cc(OC)c(OC)cc1/C=C/c1cc(C(=O)O)c2ccccc2n1	13.8	12.8	0.3	-0.4
CCCN1CCCc2cc(CN)ccc21	99.9*	15.9	7.4	6.6
Cc1cc(C)c2[nH]c(=S)cc(C)c2c1	19.2	9.1	1.9	2.0
Cc1nc(N)sc1C(=O)N1N=N1	10.6	-8.8	-1.1	1.2
Cc1cccc(Nc2nc(N)c(C#N)c(CC#N)c2C#N)c1	14.7	64.2*	1.7	-0.4
COc1cc2c(C#N)c(N3CCOCC3)nc(N)c2c(N)n1	-30.0	7.7	1.6	31.6*
COc1cc2nc(N(C)C)nc(N)c2cc1OC	-46.7	10.3	0.2	79.8*
SMILES	CCHF vOTU inh	GDH-TPI counter	RecA splice inh	Mtb FBA inh
O=[N+]([O-])c1ccc(SCCc2ccncc2)cc1	-3.5	42.1*!	-5.0	-3.1
O=C(c1cccs1)N1C[C@@H](O)[C@H](n2cc(C3CC3)nn2)C[C@@H]1c1ccccc1	1.7	4.3	nt	-2.3
COC(=O)[C@]12C[C@H](CC(=O)N3CCN(C(=O)c4ccco4)CC3)C(=O)N(Cc3ccccc3)C1=C[C@H](COCc1ccccc1)O[C@@H]2C	-3.1	nt	nt	nt
CCOCC(=O)Nc1cc(-c2cn3cccnc3n2)ccc1C	nt	14.0	-7.6	+
COc1ccccc1-c1cc(C(=O)N/N=C/c2ccoc2)c2ccccc2n1	8.7	21.6	nt	3.9
COc1ccccc1N1CCN(C(=O)/C=C/c2ccc3c(c2)OCO3)CC1	-4.5	43.3*	2.3	1.2
O=C(O)c1cccc2c1C(=O)c1ccc(-c3ccc(OC(F)(F)F)cc3)cc1S2(=O)=O	19.5	31.8*	nt	2.2

Source: PubChem
